# High-throughput results (PubChem)
# This is a sample that favours compounds with a hit; in the whole collection about 4.2% have one here.
# Mito fusion yeast – mitochondrial division inhibition or fusion activation | S. cerevisiae fusion-defective mutant growth rescue, CellTiterGlo 48 h | Potency, µM (doses to about 46.1 µM), for inactives: top-dose growth rescue (activation), usual class: activators | 320,000 compounds, 0.23% hits | AID 485298; note: % of control where 0% means no effect; nearly all actives have a fitted effect of over 45% in size
#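 S. cerevisiae fusion-defective temperature-sensitive mutants (e.g. fzo1-1, mgm1-5) grown 48 h at 37C in YPEG (ethanol/glycerol non-fermentable) medium with 23 nl compound per well; growth rescue read as CellTiterGlo luminescence.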
# MCF10A rereplic – induces DNA re-replication in MCF 10a normal breast cells. MCF 10A DNA re-replication, Hoechst nuclear intensity, 48 h. Potency, µM (doses to about 46.1 µM), for the others: top-dose activity, positive = re-replication, usual class: activators. 350,000 compounds, 2.9% hits. AID 624296; note: % of control where 0% means no effect; nearly all actives have a fitted effect of over 50% in size
# AT treatment – potential ataxia-telangiectasia treatment. F2112 A-T fibroblasts, KAP-1 phosphorylation AlphaLISA; neocarzinostatin DNA damage 30 min before lysis. Potency, µM (top dose mostly 57.5 µM), for the others: at the highest dose activation, hits mostly activators. 320,000 compounds, 0.19% hits. AID 485349; note: % of control where 0% means no effect; nearly all actives have a fitted effect of over 45% in size
#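 ATM-like activity read as KAP-1 phosphorylation via AlphaLISA donor/acceptor antibody pairs after lysis and 6 hr at 25C. Cells were ATM-null patient fibroblasts (F2112, hTERT), dosed 60 min, then exposed to the DSB inducer NCS for 30 min.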
# SW480 rereplic – induces DNA re-replication in SW480 colon adenocarcinoma cells. SW480 DNA re-replication, Hoechst DNA content imaging, 48 h. Potency, µM (series often up to 46.1 µM), for the others: at the highest dose re-replication activation, usual class: activators. 340,000 compounds, 1.8% hits; note: % of control where 0% means no effect; nearly all actives have a fitted effect of over 55% in size
#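 Treated cells incubate 48 hr (37 C, 5% CO2), are stained 40 min with Hoechst, and nuclear fluorescence is enumerated; a rise in nuclei with high DNA signal marks re-replication.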
# Integrin act MD – activates integrin-mediated alleviation for muscular dystrophy; alpha7betagal myoblasts, beta-gal FDG fluorescence, 48 h; 350,000 compounds, 0.064% hits; AID 624291; Potency, µM (titrated, usually from 38.3 µM), for inactives: at the top dose activation, usual class: activators;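 note: 100% = response of the positive control SU9516; nearly all actives have a fitted effect of over 60% in size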
#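 alpha7betagal+/- myoblasts (passage 13, 250/well) treated 48 h at 37C with compounds at 1:260 dilution of DMSO stock. Lysed, then beta-galactosidase activity read as FDG fluorescence (ex 480/em 540) after 30 min, with pre-read for autofluorescence.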
# Starred values were filed as active, the others as inactive; ? = inconclusive; / = no result shown; ! = a repeat was not active; [ ] = another dose, or the depositor's remark. Calls come from the whole dose curve; as a rule, active = well fitted activation curve with a large enough effect; inconclusive = small, poorly fitted or top-dose-only effect; inactive = no such curve, though single readings can be large or run the other way. Potency is the fitted concentration of half-maximal effect.
SMILES,Mito fusion yeast,MCF10A rereplic,AT treatment,SW480 rereplic,Integrin act MD
COC(=O)C1(C)CN(S(=O)(=O)c2ccc(C)cc2)c2cc(OC)ccc2C1=O (stereo not drawn),14µM*,17%,-6%,?,-5%
Cc1cc(-c2nc3ncccc3o2)ccc1NC(=O)c1ccc([N+](=O)[O-])o1,/,?,/,-13%,-8%
CCOC(=O)c1cc(-c2ccccc2)nn1Cc1cc(CC)no1,18%,-3%,21%,-1%,-20%
CC(=O)c1cc(NC(=O)c2ccccc2)c(=O)oc1C,11%,?,0%,0%,-10%
COc1ccc(Cl)cc1NC(=O)c1cccc(S(=O)(=O)Nc2c(C)n(C)n(-c3ccccc3)c2=O)c1,/,-1%,/,-19%,0%
CCc1ccccc1Nc1nn2c(=O)c3ccc(C(=O)NCCCOC(C)C)cc3nc2s1,-2%,/,-9%,/,/
COc1cc(/C=C2\CCC(C)C3=C(c4cc(OC)c(OC)c(OC)c4)C(C#N)=C(N)OC32)cc(OC)c1OC (stereo not drawn),/,8.2µM*,/,?,-31%
Cc1ccc(-c2nc(C=Nc3ccc(O)cc3)c(O)o2)cc1,-2%,15µM*,4%,5.8µM*,-64%
Clc1ccccc1COc1ccc(/C=N/n2cnnc2)cc1,7%,13%,3%,-5%,-2%
Cc1ccc(F)c([C@H]2[C@@H]3C=CCC[C@@]3(C)C(=O)N2Cc2ccccc2)c1,-54%,23µM*,3%,-4%,1%
CCOC(=O)N1CCc2cc(OC)c(OC)c3c2c1cc1cc(OC)c(OC)cc13,/,15µM*,/,18µM*,-23%
CCOC(=O)c1[nH]c(C)c(C(=O)OCC(=O)N2CCc3ccccc32)c1C,-5%,23µM*,1%,-1%,-17%[7.66 µM]
O=C(C[C@H]1C(=O)N(CCc2ccccc2)C[C@@H]1c1ccccc1)Nc1ccccc1,/,/,/,/,15%
CC1CCCCN1CCCNC(=O)c1ccc(NC(=O)C2=CSCCO2)cc1 (stereo not drawn),-1%,-1%,15%,-19%,4%
O=C(NCc1nnc(SCc2ccc(C(F)(F)F)cc2)n1-c1ccccc1)C12CC3CC(CC(C3)C1)C2,-10%,16µM*,-4%,5%,16%
Cc1cc2nc(/C=C/c3nc4cc(C)c(C)cc4[nH]3)[nH]c2cc1C,4%,?,22µM*,23µM*,-1%
CC(=O)NC(c1ccco1)c1cc(Cl)c2ccc(N3CCCCC3)nc2c1O (stereo not drawn),12%,/,-5%,/,/
O=C(Nc1cccc(S(=O)(=O)N2CCCCC2)c1)C1COc2ccccc2O1 (stereo not drawn),/,4%,2%,-2%,5%
Cc1ccc(S(=O)(=O)N2CCOCC2)cc1NC(=O)CNCc1ccccc1Cl,1%,?,6%,5.2µM*,13%
CCOC(=O)/C=c1\s/c(=C\c2c(OC)ccc3ccccc23)c(=O)n1CC(=O)NCC1CCCO1 (stereo not drawn),6%,1.2µM*,-5%,5.8µM*,-12%
C=CCOc1ccc(Br)cc1/C=C1/SC(=Nc2ccc(C(=O)O)cc2)NC1=O,13%,8.2µM*,1%,-12%,0%
CCCCCCCn1c(NC(=O)CC)nc2ccccc21,12%,6.5µM*,20%,-16%,-69%
CC(=O)Nc1nc2ccc(S(=O)(=O)N3CCCC3)cc2s1,0%,1%,18%,15%,-2%
CN1CCN(Cc2cc(COCc3ccccc3)c3cccnc3c2O)CC1,-5%,?,-12%,6.3µM*,-46%
Oc1ccc(CN2CCN(Cc3ccccc3)CC2)c2cccnc12,0%,13%,-1%,?,-56%
SMILES,Mito fusion yeast,MCF10A rereplic,AT treatment,SW480 rereplic,Integrin act MD
O=C(Nc1cccc(-c2csc(Nc3ccc(Cl)cc3)n2)c1)c1cc([N+](=O)[O-])cc(C(F)(F)F)c1,-81%,9.2µM*,45%,6%,-17%
N#Cc1c(SCC(=O)Nc2nc3ccccc3s2)sc2c(O)cc(=O)[nH]c12,3%,?,4%,18µM*,-3%
Cc1ccc(OCCNc2ccc(S(=O)(=O)N3CCCC3)cn2)cc1,-13%,58%,-1%,21µM*,-42%
COc1ccc(/C=C/C(=O)c2c(C)cc(C)[nH]c2=O)c2ccccc12,2%,18µM*,9%,?,-37%
O=C(NCc1ccncc1)c1cccc(S(=O)(=O)NCc2ccccc2)c1,-5%,-4%,20%,-9%,-2%
COc1ccccc1-n1cc([C@@H]2C[C@H]3CN(c4ccccc4)C(=O)[C@]34CCCN24)cn1,-3%,2.6µM*,8%,8.2µM*,0%
CCCC1NC(=O)c2cccnc2-n2c1nc1ccc(Br)cc1c2=O (stereo not drawn),/,/,/,/,-8%
C/C(=N\Nc1nc(N2CCOCC2)nc(N2CCOCC2)n1)c1cccs1,-7%,12%,5%,15%,-13%
Cc1cc(=O)oc2cc(OCC3CC(c4ccc(Br)cc4)=NO3)ccc12 (stereo not drawn),0%,9.2µM*,0%,?,12%
Cc1ccccc1S(=O)(=O)N1C[C@H]2CON(C)[C@H]2C[C@H]1c1cccc(N2CCOCC2)c1,/,-8%,/,-4%,4%
O=C(CNS(=O)(=O)c1ccc(Br)s1)NCc1ccccc1,1%,?,0%,2.8µM*,-2%
O=C1NC(=S)SC1=Cc1ccccc1Cl,/,6.5µM*,/,10%,0%
CC(CN1CCOCC1)OC(=O)c1ccc(Br)cc1 (stereo not drawn),-2%,?,-2%,?,-45%
COc1ccccc1Nc1nc2nonc2[nH]c1=O,12%,13%,3%,-5%,-15%
O=C1c2cnc3nc(SCc4ccc(Cl)cc4)nn3c2CC2c3ccccc3CCN12 (stereo not drawn),?,3.3µM*,-7%,?,14%
Cc1ccc(NC(=O)CSc2nc(N)cc(N)n2)cc1S(=O)(=O)N1CCOCC1,-9%,?,5%,3.7µM*,12%
C[C@]12CCC[C@H](O1)[C@H]([C@@H](O)c1ccccc1)O2,-1%,25%,-3%,-3%,9%
O=S(=O)(c1ccc(NCCOc2ccccc2)nc1)N1CCCC1,2%,-6%,0%,-6%,0%
Cc1cccc(C)c1C(OCCN(C)C)C1CCCCC1 (stereo not drawn),-12%,-3%,-1%,3%,-35%
CC(C)(C)NC(=O)NC(=O)CSc1cccc(C(F)(F)F)c1,-5%,6%[9.22 µM],8%,-53%,20%
COC(=O)c1cc(NC(=O)c2cccc(Cl)c2)c(=O)oc1/C=C/Nc1cc(C)cc(C)c1,-1%,/,3%,/,/
Cc1cccc(C2=NN(c3ccccc3)[C@@H](C(=O)N3CCOC3=O)[C@@H]2c2ccc(Cl)cc2)c1,/,2.3µM*,18%,26µM*,16%
Fc1cccc(Cl)c1C1Nc2cccc3cccc(c23)N1,-10%,14%,0%,8%,-27%
O=C1N=c2ccccc2=C1c1sc(=S)n(Cc2ccccc2Cl)c1O,-2%,1%,-6%,16µM*,-8%
